JMJD2A Tudor = qHTS Assay for Inhibitors of JMJD2A-Tudor Domain; Lysine-specific demethylase 4A (Homo sapiens), O75164; AlphaScreen JMJD2A-Tudor / H3K4me3 peptide binding; Potency, µM (top dose mostly 114 µM), inactives show at the top dose activity change, negative = inhibition, usual class: inhibitors; 390,000 compounds, 4.4% hits; also: potency is read from the fitted curve at half-maximal effect; % is scaled to controls: 0 for no effect and ±100 for the full control effect; nearly all actives have a fitted effect of over 50% in size
HP1b chromo inh = HTS for Inhibitors of HP1-beta Chromodomain Interactions with Methylated Histone Tails. 390,000 compounds, 0.56% hits. Chromobox protein homolog 1 (Homo sapiens), P83916. AID 540317, 2011. AlphaScreen HP1-beta / biotin-H3K9me3 peptide binding. Potency, µM (doses to about 114 µM), without a hit: at the highest dose activity change, negative = inhibition, most hits filed as inhibitors; also: potency is read from the fitted curve at half-maximal effect; nearly all actives have a fitted effect of over 70% in size
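Compound inhibition of the preformed complex between 50 nM HP1-beta and 50 nM biotinylated H3K9me3 peptide was read by AlphaScreen. Buffer was PBS pH 7.4 with 0.01% Tween-20. Incubations ran 30 min at room temperature, with 10 ug/mL donor/acceptor beads.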
PI5P4K alpha inh = qHTS for Inhibitors of phosphatidylinositol 5-phosphate 4-kinase (PI5P4K). PI5P4Kalpha enzyme, ADP-Glo luminescence, 60 min; hits give low values. max response, %. 330,000 compounds, 1.2% hits; active = max response of -50% or lower; inconclusive = between -30% and -50%; inactive = -30% or higher; also: value at the top dose of about 77 µM; % is scaled to controls: 0 for no effect and ±100 for the full control effect
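Single end-point luminescence (ADP-Glo) quantified ADP from PI5P4Kalpha turnover; ATP 5 microM final, 1 h at RT, 0.1% CHAPS and 0.28 mM EGTA in HEPES pH 7.4.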
BAZ2B inh = qHTS Assay for Inhibitors of BAZ2B. AlphaScreen BAZ2B-H3K14Ac peptide displacement. Bromodomain adjacent to zinc finger domain protein 2B (Homo sapiens), Q9UIF8. Potency, µM (highest dose often 114 µM), for inactives: at the highest dose activity change, negative = inhibition, hits mostly inhibitors. 360,000 compounds, 4.4% hits; also: potency is read from the fitted curve at half-maximal effect; % is scaled to controls: 0 for no effect and ±100 for the full control effect; nearly all actives have a fitted effect of over 60% in size
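BAZ2B (50 nM) with biotin-H3(5-23)K14Ac peptide (50 nM) in PBS pH 7.4, 0.01% Tween-20, preformed 30 min, then compound 30 min at room temperature; top concentration 110uM. AlphaScreen streptavidin donor/nickel chelate acceptor beads (10 ug/mL final), 20 min dark, signal read.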
L3MBTL1 inh = qHTS Assay for the Inhibitors of L3MBTL1; Lethal(3)malignant brain tumor-like protein 1 (Homo sapiens), Q9Y468; AlphaScreen L3MBTL1–H3K9me1 peptide binding; Potency, µM (highest dose often 57.1 µM), inactives show at the highest dose activity, negative = inhibition, actives largely listed as inhibitors; 230,000 compounds, 0.66% hits; also: potency is read from the fitted curve at half-maximal effect; % is scaled to controls: 0 for no effect and ±100 for the full control effect; nearly all actives have a fitted effect of over 60% in size
Target sequence (Q9Y468 whole entry, looked up): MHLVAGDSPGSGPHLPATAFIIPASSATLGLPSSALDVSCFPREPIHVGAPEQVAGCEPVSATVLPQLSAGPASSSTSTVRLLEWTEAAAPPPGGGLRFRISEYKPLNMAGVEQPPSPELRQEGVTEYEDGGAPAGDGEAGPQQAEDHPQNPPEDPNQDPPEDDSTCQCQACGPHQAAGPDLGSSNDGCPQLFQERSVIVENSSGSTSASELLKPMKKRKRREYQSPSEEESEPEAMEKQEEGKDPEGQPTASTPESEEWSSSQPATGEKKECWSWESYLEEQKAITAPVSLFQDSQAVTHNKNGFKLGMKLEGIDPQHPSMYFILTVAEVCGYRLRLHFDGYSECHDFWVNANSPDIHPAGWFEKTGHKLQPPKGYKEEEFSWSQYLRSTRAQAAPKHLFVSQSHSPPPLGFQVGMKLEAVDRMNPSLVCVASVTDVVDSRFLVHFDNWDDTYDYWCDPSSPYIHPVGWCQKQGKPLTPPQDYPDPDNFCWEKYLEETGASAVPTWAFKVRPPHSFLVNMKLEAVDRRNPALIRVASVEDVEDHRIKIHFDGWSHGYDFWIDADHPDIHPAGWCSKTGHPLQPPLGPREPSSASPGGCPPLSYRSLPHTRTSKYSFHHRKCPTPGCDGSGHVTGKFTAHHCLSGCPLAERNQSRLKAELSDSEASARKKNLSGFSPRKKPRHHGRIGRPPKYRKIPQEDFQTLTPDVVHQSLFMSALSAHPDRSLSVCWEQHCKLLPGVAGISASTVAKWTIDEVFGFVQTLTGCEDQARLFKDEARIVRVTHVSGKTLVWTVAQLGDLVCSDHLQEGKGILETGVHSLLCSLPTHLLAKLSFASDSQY
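Displacement of a biotinylated histone H3(1-15) peptide monomethylated at Lys9 (75 nM) from L3MBTL1 (50 nM) was measured by AlphaScreen after a 30 min room-temperature compound incubation; cefsulodin titration served as intraplate control.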
JMJD2E inh-1 = qHTS Assay for Inhibitors of Human Jumonji Domain Containing 2E (JMJD2E); Lysine-specific demethylase 4E (Homo sapiens), B2RXH2; JMJD2E catalytic domain, FDH-coupled NADH fluorescence; Potency, µM (titrated, usually from 57.1 µM), for the others: at the highest dose activity change, negative = inhibition, usual class: inhibitors; 230,000 compounds, 1.6% hits; active = well fitted inhibition curve with a large enough effect, not every such curve was filed as active; inconclusive = small, poorly fitted or top-dose-only effect, or another doubt; inactive = no such curve, though single readings can be large or run the other way;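 also: potency is read from the fitted curve at half-maximal effect; 0% = wells with enzyme and -100% = buffer wells without enzyme; nearly all actives have a fitted effect of over 50% in size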
12-hLO cuvette = Cuvette-Based Assay for Inhibitors of 12-hLO (12-human lipoxygenase): 8HQ Series - Round 1 | shares compounds with BAZ2B inh | purified 12-hLO, cuvette UV 234 nm product formation | Potency, µM, usual class: inhibitors | 35 compounds, 60% hits | AID 2163, 2009;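 active = compounds that slowed 12-hLO product formation enough to yield a measured IC50 potency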
JMJD2E inh-2 = Inhibitors of Human Jumonji Domain Containing 2E (JMJD2E): 8HQs - Round 1 | AID 493212, 2011 | Potency, µM (top dose mostly 57 µM), without a hit: at the top dose activity, negative = inhibition, actives largely listed as inhibitors | 130 compounds, 89% hits | JMJD2E demethylase, FDH-coupled NADH fluorescence | shares compounds with BAZ2B inh
JMJD2E inh-3 = Confirmation qHTS Assay for Inhibitors of Human Jumonji Domain Containing 2E (JMJD2E). shares compounds with JMJD2A Tudor. Recombinant JMJD2E, FDH-coupled NADH fluorescence (FDH is formaldehyde dehydrogenase). Potency, µM (doses to about 56.8 µM), inactives show at the highest dose activity change, negative = inhibition, hits mostly inhibitors. 140 compounds, 93% hits
FDH inh = Counterscreen for JMJD2E Inhibitors: qHTS Assay for Inhibitors of Formaldehyde Dehydrogenase (FDH) | shares compounds with JMJD2A Tudor | FDH enzyme assay, NADH fluorescence kinetic | Potency, µM (doses to about 56.7 µM), without a hit: at the highest dose activity, negative = inhibition, actives largely listed as inhibitors | 140 compounds, 10% hits | AID 2680, 2010
JMJD2E MS inh = MALDI-TOF-MS Assay for Inhibitors of Human Jumonji Domain Containing 2E (JMJD2E); shares compounds with JMJD2A Tudor; Potency, µM, hits mostly inhibitors; recombinant JMJD2E demethylation, MALDI-TOF-MS; 45 compounds, 90% hits;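 active = compounds whose IC50 for blocking JMJD2E demethylation is below 100 µM; inconclusive = dose dependent effect but IC50 above 100 µM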
G9a confirm = qHTS Assay for Inhibitors of Histone Lysine Methyltransferase G9a: Hit Confirmation | shares compounds with JMJD2A Tudor | G9a H3K9 monomethylation, AlphaScreen, 2 h | Potency, µM, actives largely listed as inhibitors | 370 compounds, 89% hits | AID 588344, 2011; also: potency is read from the fitted curve at half-maximal effect; nearly all actives have a fitted effect of over 65% in size
* hit, by the source's call; u = inconclusive; x = no result shown; [ ] = another dose, or the depositor's remark. An excerpt weighted towards active compounds, which were near 5.7% of everything screened. Unless noted, calls follow the shape of the dose curve; as a rule, active = well fitted curve in the direction sought with a large enough effect; inconclusive = small, poorly fitted or top-dose-only effect, or another doubt; inactive = no such curve, though single readings can be large; an effect the other way counts as inactive or inconclusive.

SMILES	JMJD2A Tudor	HP1b chromo inh	PI5P4K alpha inh	BAZ2B inh	L3MBTL1 inh	JMJD2E inh-1	JMJD2E inh-2	JMJD2E inh-3	FDH inh	others
CCCOc1ccc(/C=C/c2[nH]c(=O)[nH]c(=O)c2[N+](=O)[O-])cc1OCC	u	3%	-20	-1%	x	0%	x	x	x
O=S(=O)(NCc1ccccc1F)c1ccc(O)c2ncccc12	x	x	x	x	x	x	23µM*	18µM*	-36%
COc1ccc(OC)c(-c2noc(CSc3nnc(Cc4ccccc4)n3-c3cccc(C)c3)n2)c1	-35%	25%	x	-31%	x	x	x	x	x
COc1ccccc1C(=O)Nc1ccc(-c2nnc(SCC(=O)O)n2C)cc1	100µM*	30%	-15	u	x	u	x	x	x	G9a confirm=8*
Cc1cc(C)cc(C(=O)Nc2ccc(N3CCCC3)cc2)c1	u	-13%	-13	u	-6%[2.29 µM]	-3%	x	x	x	G9a confirm=0.71*
CCN1C(=O)S/C(=C/c2ccc(Oc3ccc([N+](=O)[O-])cn3)c(OC)c2)C1=O	-27%	21%	3	16%	u	4%	x	x	x
COc1ccccc1CNC(=O)CCCn1c(=O)c2ccccc2n(CC(=O)Nc2c(C)cc(C)cc2C)c1=O	3%	68%	x	19%	x	x	x	x	x
O=C(CSc1nc2ccccc2c(=O)[nH]1)Nc1ccc([N+](=O)[O-])cc1	-12%	38%	-14	x	0%	x	x	x	x
O=C(Nc1cccc([N+](=O)[O-])c1)c1ccc(-c2ccccc2)cc1	-16%	4%	0	0%	3%	5%	x	x	x
COc1ccc2cc(CO)c3cc(OC)c(OC)cc3c2c1	-17%	42%	0	x	-2%	x	x	x	x
Oc1cccc2cc(-c3ccccc3)cnc12	x	x	x	x	x	x	16µM*	16µM*	0%
Oc1cc(NCCN2CCOCC2)cc2cccnc12	22µM*	22%	x	2.8µM*	u	x	u	18µM*	-27%	JMJD2E MS inh=26*
CCC(=O)NC(c1ccc(C)s1)c1cc(Cl)c2cccnc2c1O (centres undefined)	-23%	x	x	x	x	x	-6%	10µM*	-9%	12-hLO cuvette=3.5µM*
CCOc1ccc(CCNC(=O)c2ccc3c(c2)nc2n3CCOC2)cc1OCC	5%	26%[57 µM]	x	4%	x	x	x	x	x
COc1ccc(C(C)=O)cc1CSCC(=O)O	0%	11%	9	-13%	5%	-2%	x	x	x
FC(F)(F)c1cccc(NC(=S)Nc2ccc(Cl)c(Cl)c2)c1	3%	31%	12	7%	55%	-23%	x	x	x
Oc1cccc2cc(N3CCCC3)cnc12	x	x	x	x	x	x	18µM*	18µM*	-9%
CCC(=O)NC(c1cccs1)c1cc([N+](=O)[O-])c2cccnc2c1O (centres undefined)	79µM*	-8%	-19	7.9µM*	10µM*	u	14µM*	14µM*	-18%	12-hLO cuvette=0.8µM*
Oc1cc(Nc2ccccc2)cc2cccnc12	u	17%	x	u	-10%	x	u	u	-18%
Oc1ccc(CCc2ccccc2)c2cccnc12	45µM*	x	x	x	x	x	7.1µM*	9.1µM*	9%	JMJD2E MS inh=90*
CCC(=O)NC(c1ccco1)c1cc(Cl)c2cccnc2c1O (centres undefined)	u	2%	u	45µM*	-28%	-24%	6.3µM*	6.3µM*	-27%	12-hLO cuvette=1µM*
CCOc1ccc2nc(-c3ccccc3)[nH]c2c1	-2%	37%	0	6%	-3%	u	x	x	x
CCOC(=O)N1CCc2c(sc(NCc3sccc3C)c2C(=O)Nc2cc(OC)ccc2OC)C1	11µM*	u	x	u	x	x	x	x	x	G9a confirm=5.8*
O=[N+]([O-])c1ccc(NN=Cc2cccc([N+](=O)[O-])c2)cc1	u	-17%	-17	x	x	x	x	x	x
CCC(=O)NC(c1ccc(F)cc1)c1cc(Cl)c2cccnc2c1O (centres undefined)	-12%	x	x	x	x	x	16µM*	16µM*	-18%
Oc1ccc(COc2ccccc2Cl)c2cccnc12	79µM*	x	x	x	x	x	13µM*	13µM*	-27%
Oc1cccc2cc(Nc3ccccc3)cnc12	x	x	x	x	x	x	10µM*	10µM*	-18%
COc1ccc(C(=O)N2CC(=O)Nc3ccc(C)cc3C2c2ccc(F)cc2)c(OC)c1 (centres undefined)	-14%	28%	x	-3%	x	x	x	x	x
Cc1cccn2c(=O)cc(COc3cccc(NC(=O)c4cccc(Cl)c4)c3)nc12	11%	35%[57 µM]	x	4%	x	x	x	x	x
COc1ccc(NCc2nnc(SCC(=O)c3ccc(OC)cc3)n2C)cc1	56µM*	18%	0	-1%	x	-22%	x	x	x	G9a confirm=11*

High-throughput results: PubChem, National Center for Advancing Translational Sciences (NCATS)
